Records with an inconclusive call do not appear. Values without a mark were called inactive. Calls of active or inactive are those of the source. Calls follow the shape of the dose curve; as a rule, active = well fitted inhibition curve with a large enough effect; inconclusive = small, poorly fitted or top-dose-only effect; inactive = flat fitted curve, though single readings scatter.
biological target: Luciferin 4-monooxygenase (Photuris pensylvanica) (UniProt Q27757); assay: Secondary Assay for Luciferase (Kinase-Glo TM) Inhibition Counterscreen; settings: Kinase-Glo luciferase enzyme, luminescence; series mostly up to 58.1 µM; activity, negative = inhibition: at the top concentration;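 as to activity, negative = inhibition: 0% = DMSO only and -100% = 40 µM SIB 1757 full inhibition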
Method: NIH Chemical Genomics Center [NCGC] Malcolm Walkinshaw, Hugh Morgan, Linda Gilmore University of Edinburgh, UK MLPCN Grant: 1 R03 MH085697-01 NCGC Assay Overview: Luciferase (Kinase-Glo, Promega Corporation) was assayed for its ability to generate light using ATP and luciferin as substrates. The ATP concentration in the assay (10 uM) was within the linear range of enzyme activity for the assay conditions used. This assay was used as an counter screen for human pyruvate kinase M2 isoform.
NCGC Assay Protocol Summary: Four uL of substrate mix (final concentration, 50 mM imidazole pH 7.2, 50 mM KCl, 7 mM MgCl2, 10 uM ATP, 0.01% Tween 20, 0.05% BSA) was dispensed into white 1536 well plates. Twenty-three nL of compound was delivered by a pin tool and 2 uL of luciferase detection mix (Kinase-Glo, Promega)) was added. Following 8-minute incubation at ambient temperature, luminescence was measured by a ViewLux (Perkin Elmer) at 5 seconds exposure/plate. Data were normalized to the controls for basal activity (DMSO only) and 100% inhibition (40 uM SIB 1757) and curve fitting was performed using Hill equation.
Potency is read from the fitted curve at half-maximal effect.

| SMILES | Potency | activity, negative = inhibition [%] |
| --- | --- | --- |
| COc1ccc(-c2cn3ccc(C)cc3n2)cc1 | 8.19 µM (active) | – |
| Cc1ccnc(NC(=O)c2ccc3c(c2)OCO3)c1 | 11.6 µM (active) | – |
| COc1ccccc1N1C(=O)c2ccccc2C1=O | – | 0.884 |
| COc1cccc(NS(=O)(=O)c2ccc3c(c2)CCC(=O)N3)c1 | – | 0.18 |
| Cc1ccc(NS(=O)(=O)c2cc3c(cc2-c2ccccc2)NC(=O)CO3)cc1C | – | -0.564 |
| Cc1ccsc1C(=O)Nc1nc2ccccc2[nH]1 | 16.3 µM (active) | – |
| Cc1ccc(-c2cc3c(nn2)-c2ccccc2C3=O)cc1 | 5.8 µM (active) | – |
| Cc1ccc(NS(=O)(=O)c2cc3c(cc2-c2cn[nH]c2)NC(=O)CO3)cc1C | – | 2.46 |
| O=C1CCc2cc(S(=O)(=O)Nc3ccc4c(c3)OCCO4)ccc2N1 | – | -1.13 |
| O=C1c2ccccc2C(=O)N1c1ccc(O)cc1 | – | -1.83 |
| Nc1cc(S(=O)(=O)N2CCN(S(=O)(=O)c3ccc4c(c3)OCCO4)CC2)ccn1 | – | -17.1 |
| O=CN/C=C/c1cc(O)ccc1O | – | -4.82 |
| Cc1ccc(NS(=O)(=O)c2cc3c(cc2N(C)C)NC(=O)CC3)cc1C | – | 0.348 |
| O=C1CCc2cc(S(=O)(=O)Nc3cccc(-c4ccccc4)c3)ccc2N1 | – | -0.362 |
| Cc1cc(N2C(=O)c3ccccc3C2=O)no1 | – | 4.37 |
| O=C1c2ccccc2C(=O)C1c1ccnc2ccccc12 | – | -23.6 |
| O=C1CCc2cc(S(=O)(=O)Nc3cccc(Cl)c3)ccc2N1 | – | -0.248 |
| Cc1ccc(NS(=O)(=O)c2ccc3c(c2)CC(=O)N3C)cc1C | – | 2.38 |
| Cc1ccccc1OC1=NS(=O)(=O)c2ccccc21 | – | -2.81 |
| O=C(c1ccccc1)n1c(=S)nc2ccccn21 | 5.17 µM (active) | – |

| SMILES | Potency | activity, negative = inhibition [%] |
| --- | --- | --- |
| COc1ccc(N=Nc2n(C)c3ccccc3[n+]2C)cc1 | 10.3 µM (active) | – |
| Cc1ccc(NS(=O)(=O)c2ccc3[nH]c(=O)[nH]c3c2)cc1C | – | -1.28 |
| Cc1ccc(NS(=O)(=O)c2ccc3c(c2)CCC(=O)N3)cc1 | – | -4.6 |
| Cc1ccc(S(=O)(=O)/N=C2/C=C(Sc3ncn[nH]3)C(=O)c3ccccc32)c(C)c1 | – | -4.73 |
| Cc1ccc2c(c1)c1ccc3c(c1n2C)C(=O)C=CC3=O | – | -15.3 |
| O=C1c2ccccc2C(=O)N1Cc1ccncc1 | – | -0.589 |
| O=C1c2ccccc2-c2nnc(-c3ccccc3)cc21 | 4.11 µM (active) | – |
| Cc1ccc(C(=O)/C=C/C(=O)c2ccc(C)cc2)cc1 | – | -0.776 |
| Cc1cccc(NS(=O)(=O)c2ccc3c(c2)CCC(=O)N3)c1 | – | -6.26 |
| Cc1nc(-c2ccc(C(=O)Nc3ccccc3F)cc2)cs1 | 11.6 µM (active) | – |
| Cc1ccc(NS(=O)(=O)c2cc3c(cc2C)NC(=O)CO3)cc1C | – | -0.951 |
| CN(C)c1cccc(S(=O)(=O)N2CCN(S(=O)(=O)c3ccc4c(c3)OCCO4)CC2)c1 | – | -3.54 |
| O=C(Nc1ccc2c(c1)OCCO2)c1ccccn1 | 18.3 µM (active) | – |
| O=S(=O)(c1ccc2c(c1)OCCO2)N1CCN(S(=O)(=O)c2c(F)cccc2F)CC1 | inactive | – |
| c1ccc(C2=NNC(=NC3CC3)SC2)cc1 | 3.26 µM (active) | – |
| Nc1ncnc2c1ncn2C1OC(COP(=O)(O)O)C(O)C1O (stereo not given) | 4.61 µM (active) | – |
| Cc1ccc(NS(=O)(=O)c2ccc3ccccc3c2)cc1C | – | 1.5 |
| Cc1ccc(NS(=O)(=O)c2ccc3c(c2)oc(=O)n3C)cc1C | – | -1.45 |
| O=C1CCc2cc(S(=O)(=O)NCc3ccccc3)ccc2N1 | – | -4.55 |
| O=C1c2ccccc2C(=O)N1c1cncc2ccccc12 | – | 0.68 |
